Laboratory results as given in PubChem BioAssay (NCATS).
Records with an inconclusive call do not appear. Values without a mark were called inactive. Activity calls are given as the source filed them. Calls come from the whole dose curve; as a rule, active = well fitted cell-killing curve with a large enough effect; inconclusive = small, poorly fitted or top-dose-only effect; inactive = flat fitted curve, though single readings scatter.

Test: Cell Viability - LYMP2-024 (AID 988); note: nearly all actives have a fitted effect of over 60% in size;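 for activity change, negative = cytotoxicity: plate controls were DMSO only for no effect and 92 µM tetraoctylammonium bromide for full effect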
Settings: LYMP2-024 lymphoblastoid cell viability; series mostly up to 92.2 µM; activity change, negative = cytotoxicity: at the top concentration
Excerpt: NIH Chemical Genomics Center [NCGC]
NIH Molecular Libraries Screening Centers Network [MLSCN]
National Institutes of Environmental Health Sciences [NIEHS]
National Toxicology Program [NTP]
We have developed a 1536-well cell-based assay for quantitative high throughput screening (qHTS) against a number of cell lines to determine in vitro cytotoxicity of small molecules. This particular assay uses a human lymphoblastoid cell line (LYMP2-024) purchased from Coriell Institute for Medical Research.
NCGC Assay Protocol Summary:
The CellTiter-Glo luminescent cell viability assay (Promega) is a homogeneous method to measure the number of viable cells in culture. The end point readout of this assay is based on quantitation of intracellular ATP, an indicator of metabolic activity, using the luciferase reaction. Luciferase catalyzes the oxidation of beetle Luciferin to oxyluciferin and light in the presence of ATP. The luminescent signal is proportional to amount of ATP present.
Using the CellTiter-Glo luminescent cell viability assay, the amount of cellular ATP was measured in the lymphoblastoid cell line with complete culture medium following compound treatment for 24 hours. The assay was performed in opaque white Kalypsys 1536-well plates. In the screen, tetraoctylammonium bromide was used as positive control. Library compounds were measured for their ability to cause acute toxicity in the cell line, as reflected by a decrease in intracellular ATP levels, in a concentration-dependent manner. […] AC50 values were determined from concentration-response data modeled with the standard Hill equation.
qHTS protocol for CellTiter Glo lymphoblastoid cellular assay
[Step] [Parameter] [Value] [Description]
1. Reagent; 5 uL; 2500 lymphoblastoid cells/well
2. Time; 5 hr; 37 C incubation
4. Controls; 23 nL; Tetraoctylammonium bromide 6.4pM to 92 uM
5. Time; 24 hr; 37 C incubation
6. Reagent; 5 uL; CellTiter Glo reagent
7. Time; 30 min; Room Temperature
8. Detection; Luminescence; Viewlux plate reader
Keywords: cell viability, cytotoxicity, lymphoblastoid cell line, luminescence, NTPHTS, NTPHTS_NCGC, NIEHS, DSSTox, MLSMR, MLSCN, NIH Roadmap, qHTS, NCGC
Potency is the fitted concentration of half-maximal effect.

| SMILES | activity change, negative = cytotoxicity [%] | Potency |
| --- | --- | --- |
| CCCCCC[N+](=O)[O-] | 8.68 |  |
| COC(C)(C)C | -19.3 |  |
| Nc1ccc(Oc2ccc(N)cc2)cc1 | -8.47 |  |
| Cc1ccc2c(C)cccc2c1 | 1.38 |  |
| CCCCNC(=O)n1c(NC(=O)OC)nc2ccccc21 | -25.6 |  |
| CC(C)(C)c1ccccc1O | 3.69 |  |
| Cc1ccc(N)cc1N | -9.44 |  |
| C[N+](=O)[O-] | -7.2 |  |
| CN(C)c1ccc(N(C)C)cc1 |  | 50.1 µM (active) |
| Cc1cnc[nH]1 | 12.2 |  |
| Clc1cccc(Cl)c1 | -5.45 |  |
| COC(=O)Nc1nc2ccccc2[nH]1 | -26.2 |  |
| O=[N+]([O-])c1ccccc1CCl | -24.9 |  |
| CCCC[N+](=O)[O-] | -6.88 |  |
| N#CCc1ccccc1 | -7.39 |  |
| Clc1ccc(C(c2ccccc2Cl)C(Cl)(Cl)Cl)cc1 (stereo not given) | -9.85 |  |
| S=C1NCCN1 | -9.86 |  |
| CCCCCCCCCCCOC(=O)c1ccccc1C(=O)OCCCCCCCCCCC | -1.41 |  |
| CC(=O)NNc1ccccc1 | -1.5 |  |
| CSSC | -1.25 |  |

| SMILES | activity change, negative = cytotoxicity [%] | Potency |
| --- | --- | --- |
| Nc1cc(Cl)cc(C(=O)O)c1Cl | -8.25 |  |
| Nc1c(Cl)cc([N+](=O)[O-])cc1Cl | -13.1 |  |
| CCSC(=O)N1CCCCCC1 | -2.19 |  |
| c1ccc(OCC2CO2)cc1 (stereo not given) | 0.461 |  |
| N#C/C=C/C#N |  | 31.6 µM (active) |
| CN(C)c1ccc(N=Nc2ccccc2)cc1 | -23.3 |  |
| ClCCOCOCCCl | -1.84 |  |
| ClC(Cl)Br | -5.74 |  |
| Nc1ccccc1-c1ccccc1 | -24.2 |  |
| O=[N+]([O-])CCO | -13.4 |  |
| O=[N+]([O-])c1cc(Cl)c(Cl)c(Cl)c1 | -16.5 |  |
| CC[N+](=O)[O-] | -5.78 |  |
| COc1ccc(C=O)cc1 | -6.74 |  |
| Clc1ccccc1 | -9.07 |  |
| Brc1cccc(-c2ccccc2)c1 | -4.11 |  |
| CNC(=O)O/N=C/C(C)(C)S(C)=O (stereo not given) | -0.745 |  |
| Cl/C=C\Cl | -6.55 |  |
| C1CC2OC2CC1C1CO1 (stereo not given) | -0.851 |  |
| ClCc1ccccc1 | -7.68 |  |
| ClCC(Cl)Cl | -3.41 |  |
